In the supplement of paper PMC10849652:
Targets with a hit are over-represented here; the source holds about 7,900 in all. About 0.6% of all pairs of compound and target were hits. Unmarked numbers belong to inactive results.

UniProt Q9P287, sequence (Q9P287 whole entry, looked up): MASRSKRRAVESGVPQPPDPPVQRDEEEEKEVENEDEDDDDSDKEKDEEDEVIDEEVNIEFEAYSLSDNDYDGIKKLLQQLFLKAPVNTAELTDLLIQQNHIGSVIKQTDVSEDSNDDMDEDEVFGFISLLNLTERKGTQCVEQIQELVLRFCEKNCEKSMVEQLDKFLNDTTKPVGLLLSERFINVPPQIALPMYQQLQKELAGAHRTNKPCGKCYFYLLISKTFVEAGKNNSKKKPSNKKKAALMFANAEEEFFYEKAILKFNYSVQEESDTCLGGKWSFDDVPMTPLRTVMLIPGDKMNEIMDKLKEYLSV
UniProt Q8N6H7, sequence (Q8N6H7 whole entry, looked up): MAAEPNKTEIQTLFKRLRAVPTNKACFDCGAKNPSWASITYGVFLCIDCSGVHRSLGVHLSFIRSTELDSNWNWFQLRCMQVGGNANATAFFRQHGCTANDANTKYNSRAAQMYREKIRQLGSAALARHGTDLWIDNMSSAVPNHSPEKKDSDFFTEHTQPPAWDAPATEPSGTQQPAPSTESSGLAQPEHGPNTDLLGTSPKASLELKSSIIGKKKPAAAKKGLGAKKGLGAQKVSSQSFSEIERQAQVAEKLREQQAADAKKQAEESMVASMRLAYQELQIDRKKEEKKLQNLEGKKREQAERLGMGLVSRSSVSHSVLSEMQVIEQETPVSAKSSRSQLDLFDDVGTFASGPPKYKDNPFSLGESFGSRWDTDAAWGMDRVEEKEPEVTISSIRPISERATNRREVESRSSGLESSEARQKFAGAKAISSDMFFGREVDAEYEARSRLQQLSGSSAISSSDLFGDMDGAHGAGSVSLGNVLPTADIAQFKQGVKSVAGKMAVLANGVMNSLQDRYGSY
UniProt Q9UKV3, sequence (Q9UKV3 whole entry, looked up): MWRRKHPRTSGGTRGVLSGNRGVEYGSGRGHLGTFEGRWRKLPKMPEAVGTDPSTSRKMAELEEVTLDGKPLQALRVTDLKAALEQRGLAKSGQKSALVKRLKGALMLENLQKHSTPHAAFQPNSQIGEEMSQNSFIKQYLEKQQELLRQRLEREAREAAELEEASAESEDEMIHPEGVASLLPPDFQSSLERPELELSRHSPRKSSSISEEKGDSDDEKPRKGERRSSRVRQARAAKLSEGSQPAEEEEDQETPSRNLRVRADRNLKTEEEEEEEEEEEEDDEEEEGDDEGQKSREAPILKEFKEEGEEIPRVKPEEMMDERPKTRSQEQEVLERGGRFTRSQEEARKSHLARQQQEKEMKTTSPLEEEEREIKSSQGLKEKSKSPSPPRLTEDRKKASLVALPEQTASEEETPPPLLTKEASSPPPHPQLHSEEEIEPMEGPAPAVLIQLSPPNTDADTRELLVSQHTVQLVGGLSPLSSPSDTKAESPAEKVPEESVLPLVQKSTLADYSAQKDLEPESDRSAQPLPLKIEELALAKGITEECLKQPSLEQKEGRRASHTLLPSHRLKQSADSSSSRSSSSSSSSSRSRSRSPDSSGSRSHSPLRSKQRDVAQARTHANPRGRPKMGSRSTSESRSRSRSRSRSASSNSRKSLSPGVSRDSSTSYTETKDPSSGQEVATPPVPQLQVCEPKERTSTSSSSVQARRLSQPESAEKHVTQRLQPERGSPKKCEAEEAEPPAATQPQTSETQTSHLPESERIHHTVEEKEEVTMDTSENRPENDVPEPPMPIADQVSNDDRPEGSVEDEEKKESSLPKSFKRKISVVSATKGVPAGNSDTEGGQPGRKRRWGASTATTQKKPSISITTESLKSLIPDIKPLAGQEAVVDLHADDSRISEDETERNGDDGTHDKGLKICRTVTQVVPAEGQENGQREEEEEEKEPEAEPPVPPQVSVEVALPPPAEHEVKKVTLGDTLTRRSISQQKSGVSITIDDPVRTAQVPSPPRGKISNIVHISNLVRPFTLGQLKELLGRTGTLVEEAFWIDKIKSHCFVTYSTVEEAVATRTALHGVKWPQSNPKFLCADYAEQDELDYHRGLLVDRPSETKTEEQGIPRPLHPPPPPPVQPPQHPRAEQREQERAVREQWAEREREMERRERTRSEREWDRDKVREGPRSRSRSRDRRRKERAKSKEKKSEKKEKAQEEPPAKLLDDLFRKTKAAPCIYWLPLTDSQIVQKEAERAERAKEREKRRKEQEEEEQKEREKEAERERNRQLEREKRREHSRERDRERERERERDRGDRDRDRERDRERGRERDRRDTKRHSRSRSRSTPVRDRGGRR
UniProt Q9UII2, sequence (Q9UII2 whole entry, looked up): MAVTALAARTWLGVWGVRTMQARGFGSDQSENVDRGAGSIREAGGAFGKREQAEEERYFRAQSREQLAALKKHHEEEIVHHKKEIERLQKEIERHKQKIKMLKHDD
UniProt Q9H845, sequence (Q9H845 whole entry, looked up): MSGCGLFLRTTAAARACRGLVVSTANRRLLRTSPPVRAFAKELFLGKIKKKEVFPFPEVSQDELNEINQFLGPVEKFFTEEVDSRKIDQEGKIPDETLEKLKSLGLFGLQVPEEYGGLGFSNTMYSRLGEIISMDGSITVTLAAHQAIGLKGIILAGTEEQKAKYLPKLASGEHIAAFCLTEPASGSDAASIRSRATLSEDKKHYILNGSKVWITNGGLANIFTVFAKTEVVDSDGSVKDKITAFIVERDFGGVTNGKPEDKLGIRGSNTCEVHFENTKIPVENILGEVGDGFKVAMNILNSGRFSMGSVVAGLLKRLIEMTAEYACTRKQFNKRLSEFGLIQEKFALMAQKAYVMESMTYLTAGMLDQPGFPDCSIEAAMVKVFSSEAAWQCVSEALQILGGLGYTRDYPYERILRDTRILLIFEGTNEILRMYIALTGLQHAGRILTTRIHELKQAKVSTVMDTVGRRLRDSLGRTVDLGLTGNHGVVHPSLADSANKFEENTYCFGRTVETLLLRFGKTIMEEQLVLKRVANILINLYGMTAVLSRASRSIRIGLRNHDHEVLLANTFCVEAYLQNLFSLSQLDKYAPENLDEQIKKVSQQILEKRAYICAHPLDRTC
UniProt P11766, sequence (P11766 whole entry, looked up): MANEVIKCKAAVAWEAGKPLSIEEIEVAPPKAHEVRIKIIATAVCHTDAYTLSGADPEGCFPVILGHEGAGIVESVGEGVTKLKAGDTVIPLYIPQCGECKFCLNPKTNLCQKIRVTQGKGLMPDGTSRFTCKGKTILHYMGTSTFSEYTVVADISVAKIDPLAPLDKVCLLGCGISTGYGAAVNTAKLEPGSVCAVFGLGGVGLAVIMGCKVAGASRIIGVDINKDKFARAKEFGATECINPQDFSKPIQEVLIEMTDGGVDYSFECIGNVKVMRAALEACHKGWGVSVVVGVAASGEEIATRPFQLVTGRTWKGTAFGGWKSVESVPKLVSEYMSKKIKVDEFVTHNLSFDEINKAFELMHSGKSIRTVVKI
UniProt Q00973, sequence (Q00973 whole entry, looked up): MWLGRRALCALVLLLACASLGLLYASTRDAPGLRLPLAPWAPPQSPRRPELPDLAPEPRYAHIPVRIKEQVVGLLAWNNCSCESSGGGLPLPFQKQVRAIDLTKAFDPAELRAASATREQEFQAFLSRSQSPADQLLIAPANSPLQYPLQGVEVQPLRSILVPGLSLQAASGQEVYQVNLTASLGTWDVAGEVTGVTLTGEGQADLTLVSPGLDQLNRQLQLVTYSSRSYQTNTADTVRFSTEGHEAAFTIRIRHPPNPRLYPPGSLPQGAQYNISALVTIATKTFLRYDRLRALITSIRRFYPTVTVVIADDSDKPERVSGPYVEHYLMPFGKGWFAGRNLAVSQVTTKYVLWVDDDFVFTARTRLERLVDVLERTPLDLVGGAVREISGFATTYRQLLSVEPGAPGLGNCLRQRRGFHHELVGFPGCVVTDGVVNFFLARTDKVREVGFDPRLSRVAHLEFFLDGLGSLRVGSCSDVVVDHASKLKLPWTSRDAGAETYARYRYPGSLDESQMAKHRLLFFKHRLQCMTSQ
UniProt Q8N6D5, sequence (Q8N6D5 whole entry, looked up): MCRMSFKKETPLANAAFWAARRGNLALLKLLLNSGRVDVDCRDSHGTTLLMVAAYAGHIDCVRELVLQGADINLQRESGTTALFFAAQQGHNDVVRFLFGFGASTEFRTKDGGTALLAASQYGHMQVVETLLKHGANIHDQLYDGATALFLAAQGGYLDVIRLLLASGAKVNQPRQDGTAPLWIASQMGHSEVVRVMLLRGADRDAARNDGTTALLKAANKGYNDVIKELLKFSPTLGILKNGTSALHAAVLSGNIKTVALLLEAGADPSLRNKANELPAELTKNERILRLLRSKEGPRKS
UniProt O00170, sequence (O00170 whole entry, looked up): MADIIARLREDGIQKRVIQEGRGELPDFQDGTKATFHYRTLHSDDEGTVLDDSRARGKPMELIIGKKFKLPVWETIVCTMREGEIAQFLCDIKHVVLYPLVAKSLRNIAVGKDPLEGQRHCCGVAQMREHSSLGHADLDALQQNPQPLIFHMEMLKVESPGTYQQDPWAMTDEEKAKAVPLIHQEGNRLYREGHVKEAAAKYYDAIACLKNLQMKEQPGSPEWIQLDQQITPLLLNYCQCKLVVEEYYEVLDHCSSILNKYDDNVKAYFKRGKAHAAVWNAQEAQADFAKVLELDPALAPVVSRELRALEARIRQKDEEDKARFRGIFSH
UniProt P55957, sequence (P55957 whole entry, looked up): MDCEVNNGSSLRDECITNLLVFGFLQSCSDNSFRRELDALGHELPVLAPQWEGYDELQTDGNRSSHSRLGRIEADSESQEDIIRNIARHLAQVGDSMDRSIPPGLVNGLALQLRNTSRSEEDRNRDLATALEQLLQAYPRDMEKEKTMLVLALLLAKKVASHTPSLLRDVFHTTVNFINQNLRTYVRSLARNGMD
UniProt Q66PJ3, sequence (Q66PJ3 whole entry, looked up): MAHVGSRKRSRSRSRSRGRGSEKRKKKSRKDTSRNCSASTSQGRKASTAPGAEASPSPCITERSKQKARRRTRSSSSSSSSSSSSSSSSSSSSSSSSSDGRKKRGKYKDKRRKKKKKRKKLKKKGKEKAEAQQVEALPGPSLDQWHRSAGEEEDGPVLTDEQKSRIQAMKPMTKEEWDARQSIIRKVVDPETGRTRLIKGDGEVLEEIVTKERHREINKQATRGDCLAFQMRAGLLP

Each target was assayed with CS(=O)(=O)c1ccc(-c2cnc(N)c(C(=O)Nc3ccccc3)n2)cc1 (assay: log2 fold change, soluble protein after heating vs DMSO (PISA); higher = thermal stabilisation; K562 cells, 10 uM, 30 min; active = over 0.2 and 3.5 SD of the protein, either way, in both replicates (recomputed)).
Procedure, shortened: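 Thermal stability values are relative to control samples and come from duplicates. They are expressed as log2 fold changes. For measurement, K562 cells (2×10^6 cells/mL) received 10 μM compound for 30 min, and aliquots were heated for 3 min over 48°C-58°C, pooled, and extracted at 4°C in PBS with 0.5% NP-40. Soluble protein, the supernatant after 21,000xg for 90 min, was quantified by TMTpro 16plex LC-MS/MS with equalised channel sums.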
For AAMP (UniProt Q13685), the log2 fold change was 0.027. Target AKAP8 (UniProt O43823) has a log2 fold change of 0.047. ABITRAM (UniProt Q9NX38) was tested, and the log2 fold change was 0.055. ARL6IP4 (UniProt Q66PJ3) was tested, and the log2 fold change was 0.014. In the case of ATP6V1H (UniProt Q9UI12), the log2 fold change is reported as -0.045. With B4GALT1 (UniProt P15291) the log2 fold change was -0.007. For ASNS (UniProt P08243), the log2 fold change was 0.003. For BCCIP (UniProt Q9P287), the log2 fold change was -0.015. BUB1B isoform 3 (UniProt O60566) gave a log2 fold change of -0.015. Work on ATP9B (UniProt O43861) yielded a log2 fold change of 0.281. ATP2A3 isoform 2 (UniProt Q93084) gave a log2 fold change of -0.003. ACAD9 (UniProt Q9H845) gave a log2 fold change of 0.01. BRD8 (UniProt Q9H0E9) gave a log2 fold change of 0. With AGPAT5 (UniProt Q9NUQ2) the log2 fold change was 0.035. AIP (UniProt O00170) showed a log2 fold change of 0.031. Work on ACADVL isoform 3 (UniProt P49748) yielded a log2 fold change of 0.042. BID isoform 2 (UniProt P55957) was tested, and the log2 fold change was 0.047. With BCL9L (UniProt Q86UU0) the log2 fold change was 0.029. ARFGAP2 (UniProt Q8N6H7) showed a log2 fold change of -0.04. Target AHSA1 (UniProt O95433) has a log2 fold change of 0.035. Target ANKRD29 (UniProt Q8N6D5) has a log2 fold change of 0.125. Target BRAP (UniProt Q7Z569) has a log2 fold change of 0.027. BCCIP isoform 2 (UniProt Q9P287) gave a log2 fold change of -0.006. Work on ACP2 (UniProt P11117) yielded a log2 fold change of 0.06. Target B4GALNT1 (UniProt Q00973) has a log2 fold change of 0.198. With ACIN1 (UniProt Q9UKV3) the log2 fold change was -0.011. BCLAF1 (UniProt Q9NYF8) gave a log2 fold change of -0.002. For ABCA3 (UniProt Q99758), the log2 fold change was 0.111. ATP5IF1 (UniProt Q9UII2) gave a log2 fold change of 0.004. AGO1 (UniProt Q9UL18) showed a log2 fold change of -0.071. With ADH5 (UniProt P11766) the log2 fold change was -0.021. ARGLU1 (UniProt Q9NWB6) gave a log2 fold change of -0.038. ABCB6 (UniProt Q9NP58) gave a log2 fold change of 0.03. In the case of ARFIP1 (UniProt P53367), the log2 fold change is reported as 0.833. In the case of ATG4B isoform 2 (UniProt Q9Y4P1), the log2 fold change is reported as 0.078.
